Where “and” joins values, the source holds several entries; their conditions need not be identical. Equal entries are not always repeated. Among all 320,000 compounds or so, about 560 (0.17%) were called active. Only a selection was taken, and actives are over-represented in it overall. A number with no mark means an inactive call.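 Rule for the calls: active = inhibition above the campaign's mean inhibition across all tested compounds plus 3 SD (cut at about 9.5% in these data); inactive = the rest.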
The compounds below were run against Serine/threonine-protein phosphatase 5 (Homo sapiens) (UniProt P53041) (assay: inhibition of human PP5 catalytic activity – biochemical, fluorescence, primary screen (AID 1987;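 note: 0% = DMSO only and 100% = 100 µM cantharidin control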)). Conditions: purified PP5c, OMFP substrate fluorescence; at 6.7 µM; hits give high values.
Sequence of Serine/threonine-protein phosphatase 5 (Homo sapiens) (P53041 whole entry, looked up): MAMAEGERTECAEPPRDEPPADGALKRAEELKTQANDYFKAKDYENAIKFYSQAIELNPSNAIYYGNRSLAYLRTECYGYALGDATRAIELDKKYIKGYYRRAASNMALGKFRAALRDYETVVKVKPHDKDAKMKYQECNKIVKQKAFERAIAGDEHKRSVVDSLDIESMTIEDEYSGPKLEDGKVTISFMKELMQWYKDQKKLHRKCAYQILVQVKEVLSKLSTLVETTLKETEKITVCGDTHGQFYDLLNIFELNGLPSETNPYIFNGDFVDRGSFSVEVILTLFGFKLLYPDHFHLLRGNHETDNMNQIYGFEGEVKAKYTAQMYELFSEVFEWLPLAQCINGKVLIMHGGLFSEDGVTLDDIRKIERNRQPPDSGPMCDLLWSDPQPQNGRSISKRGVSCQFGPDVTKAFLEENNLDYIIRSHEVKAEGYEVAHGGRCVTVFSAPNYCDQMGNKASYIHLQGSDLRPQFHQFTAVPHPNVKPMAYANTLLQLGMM

SMILES	inhibition
COc1ccc(CNc2c(CO)cnc3c2cnn3C)cc1	0.82%
O=C(CSc1n[nH]c(=O)n1-c1ccccc1)Nc1ccccc1C(F)(F)F	1.79%
C=CCN1CCN(C(=O)CCCc2ccccc2)CC1	2.37%
Nc1nnc(SCC(=O)OCc2ccc(Cl)c(Cl)c2)s1	1.15%
COc1cc(OC)cc(-c2cc3nc(C4CCN(C(=O)OC(C)(C)C)CC4)cc(=O)n3[nH]2)c1	-0.26%
O=C(C1=C[C@H](c2ccc(C(F)(F)F)cc2)C[C@H](OCc2ccc(CO)cc2)O1)N1CCN(Cc2ccccc2)CC1	9.64% (active)
O=C1C=C(c2cccc(Br)c2)C[C@@H](c2ccc(F)cc2)C1	2.74%
CN1CCN(CCCNC(=O)c2ccc(/C=C3\Oc4ccccc4N(Cc4ccc(Cl)cc4)C3=O)cc2)CC1	4.83%
COc1ccc(S(=O)(=O)N2CCN(C(=O)c3cc(C)oc3C)CC2)cc1	0.44%
C=CCc1ccccc1OCC(O)CN1CCN(CCO)CC1 (stereo not drawn)	0.89%
Nc1ccc(C(=O)Nc2ccccc2N)cc1	-0.77%
CNC(=S)NNC(=O)c1oc2nc(-c3ccccc3)cc(-c3ccco3)c2c1N	15% (active)
Nc1nc(SCC(=O)NN(c2ccccc2)c2ccccc2)n[nH]1	-0.37%
CC1CC(C)(C)n2c(O)c(N=NC(N)=S)c3cccc1c32 (stereo not drawn)	3.55%
O=C(NCc1cccc(Cl)c1)C1=CC=CN2CCS(=O)(=O)N=C12	0.61%
Cc1nnc(SCc2nc3ccccc3nc2C)s1	12.1% (active)
N#Cc1c(-c2ccccc2)cc(-c2ccccc2)nc1SCC(=O)O	-0.23%
Cn1c(N)c(C(=O)COC(=O)COc2ccc(Cl)cc2)c(=O)n(C)c1=O	1%
CN(C(=O)CN1C(=O)/C(=C/c2ccc(Cl)cc2)SC1=S)C1CCS(=O)(=O)C1 (stereo not drawn)	2.22%
O=C1[C@H]2[C@@H](c3ccc(F)cc3)N3C(=O)N(c4ccc(C(F)(F)F)cc4)C(=O)[C@@]3(Cc3ccccc3)[C@H]2C(=O)N1C1CCCCC1	5.23%
COc1ccc(NC(=O)CNC(=O)Cc2ccccc2)cc1OC	-2.46%
O=C(NCCCN1CCOCC1)c1ccc2c(c1)N(Cc1cccc(F)c1)C(=O)c1ccccc1S2	-0.03%
CC(C)(C)S(=O)(=O)c1ccccc1-c1noc(-c2ccccc2)c1C(N)=O	-0.76%
Cc1cc(N2CCCC2=O)cc(C)c1S(N)(=O)=O	0.58%

SMILES	inhibition
C=CCOc1ccc(/C=C/C(=O)OCC(=O)NCC2CCCO2)cc1 (stereo not drawn)	-0.48%
CSCC[C@H](NC(=O)N1CCn2c1nc1ccccc12)C(=O)NCc1ccc2c(c1)OCO2	-0.3%
C/C(N)=C(/C#N)C(=O)COC(=O)c1cc(-c2ccc(C)cc2)nc2ccccc12	3.74%
CC(=O)Nc1ccccc1OC(C)C(=O)N1CCC(C)CC1 (stereo not drawn)	-1.03%
CC(C)(C)c1cc[n+](-c2[nH]c(=O)sc2/C=N/N=C(\[O-])c2ccccc2)cc1	-0.11%
O=C(CCn1nnnc1CN1CCOCC1)N1CCC(c2ccccc2Cl)C1 (stereo not drawn)	0.07%
Cc1ccc(C2=NN(C(=O)COc3ncnc4ccccc34)C(c3ccco3)C2)cc1 (stereo not drawn)	-1.05%
CC(=O)NCc1ccc(S(=O)(=O)NC2CCN(Cc3ccccc3)CC2)cc1	2.13%
CN(c1ccccc1)S(=O)(=O)c1ccc(NC(=O)COc2ccccc2)cc1	10.2% (active)
CCN1CCN(CCNC(=O)c2ccc(/C=C3/Sc4ccccc4N(Cc4cccc(C)c4)C3=O)cc2)CC1	10.1% (active)
COc1ccc(NC(=O)CCCC(=O)c2ccccc2)cc1	0.28%
CCOc1cnc(-c2c(-c3ccccc3Cl)noc2C)o1	3.98%
CC(C)(C)C(=O)Nc1c(Br)c(C2CC2)nn1-c1ccccc1	0.27%
CC(C)C[C@H](NC(=O)C1CC(=O)N(c2ccc3c(c2)OCCO3)C1)C(=O)NC1CCCC1 (stereo partly drawn)	-0.77%
CCn1c(C)nc2c1C(=O)c1ccccc1C2=O	-1.27%
CCOC(=O)N1CCN(Cc2oc(CO)cc(=O)c2O)CC1	3.28%
c1ccc(C[C@H]2CNCCN2CCC23CC4CC(CC(C4)C2)C3)cc1	1.23%
O=C(C1=C[C@H](C2CC2)C[C@H](OCc2ccc(CO)cc2)O1)N1CCN(Cc2ccccc2)CC1	1.72%
O=C(O)c1cccc2c1C(=O)N(C1CCCCC1)C2	1.97%
COc1ccc(NC(=O)COC(=O)CNC(=O)C2CCCCC2)cc1	-1.03%
O=C(O)C1CCC(CNS(=O)(=O)c2ccc(Br)cc2)CC1 (stereo not drawn)	-2.97%
Nc1nnc(SCC(=O)NCC(=O)Nc2ccc(F)c(F)c2F)s1	-0.64%
FC(F)(F)c1ccc2nnc(-c3c(Cl)cccc3Cl)n2c1	-1.13%
N#C/C=C\Oc1ccc(Cl)cc1N	-0.64%

SMILES	inhibition
CC(C)Oc1ccc(C(CC(=O)N2CCOCC2)C(C)C)cc1 (stereo not drawn)	0.66%
O=C(CN(CC1CCCO1)C(=O)CNS(=O)(=O)c1ccc(Cl)cc1)NCc1ccccc1 (stereo not drawn)	-1.95%
CCCCn1c(N)c(N(CCC(C)C)C(=O)COC(=O)c2cccnc2OCC)c(=O)[nH]c1=O	0.18%
CCCCCC1CCC(c2nnc(SCC(C)=O)o2)CC1 (stereo not drawn)	2.41%
CN(C)c1nc(N)nc(CSc2ccccn2)n1	1.71%
CC(C)CN(C(=O)Cn1c(=O)cnc2ccccc21)C1CCS(=O)(=O)C1 (stereo not drawn)	-1.01%
Cc1c(C)c2c(OCC(=O)N[C@@H](C(=O)O)c3ccccc3)cc3c(c2oc1=O)CCC(C)(C)O3	2.43%
C[C@@]12C(=O)N(c3cccc(Br)c3)C(=O)N1[C@H](c1ccc(Cl)cc1)[C@@H]1C(=O)N(C3CCCCC3)C(=O)[C@@H]12	9.7% (active)
O=C(OCc1cn(-c2ccc(Cl)c(Cl)c2)nn1)c1ccccc1Cl	1.67%
O=C(COc1ccccc1)Nc1ccc(F)cc1	0.71%
CC(C)CCn1cnc2c1c(=O)n(CC(=O)NC(N)=O)c(=O)n2Cc1ccccc1	1.52%
O=c1[nH]c(-c2ccccc2)c(-c2ccccc2)[nH]1	0.4%
Cc1ccc(Nc2nc(N)nc(CSc3nnc(C)s3)n2)cc1	3.84%
COc1ccc2c(c1)C(=O)Nc1cc(Cl)ccc1N2	-0.62%
C[C@H](NC(=O)c1[nH]cnc1C(=O)Nc1nccs1)c1ccccc1	1.13%
CCN(CC)c1nc(-c2ccccc2)cc(C(F)(F)F)c1C#N	0.13%
CCOC(=O)Nc1ccc2c(c1)N(C(=O)CCCl)c1ccccc1[S@]2=O	-0.16%
N#CCc1c(C#N)c(N)nc(N2CCCC2)c1C#N	2.12%
CC1(c2cccc([N+](=O)[O-])c2)CC(C)(C)N(C(=O)c2ccccc2)c2ccccc21 (stereo not drawn)	3.32%
CC(C)(C)N1C(=O)[C@H]2[C@@H](c3ccc(Br)cc3)N3C(=O)N(c4cccc(Cl)c4)C(=O)[C@@]3(C)[C@H]2C1=O	5.22%
CC1CCCCC1NC(=O)C1CCCN1S(=O)(=O)c1cccc2nsnc12 (stereo not drawn)	-5.55%
CCN(CC(=O)NC1CCS(=O)(=O)C1)c1nc(-c2cccnc2)nc2ccccc12 (stereo not drawn)	-1.12%
N#Cc1c(N2CCCCC2)nc(N)c2c(N)nc(SCC(=O)O)cc12	12.7% (active)
NNC(=O)c1oc2nc(-c3ccccc3)cc(-c3ccco3)c2c1N	-0.37%

SMILES	inhibition
COc1ccc(OC)c(C(=O)c2ccc(Cl)cc2)c1	1.9%
Cc1ccc(S(=O)(=O)N(c2cccc(C)c2)C2CCS(=O)(=O)C2)cc1 (stereo not drawn)	0.29%
CC(NC(=O)c1cc2cc(Cl)ccc2oc1=N)c1ccccc1 (stereo not drawn)	2.37%
Cc1noc(C)c1C(=O)N(CC(=O)NC1CCCC1)Cc1ccccc1F	0.94%
O=C(NCc1ccccc1)C1=C[C@@H](c2ccc(C(F)(F)F)cc2)C[C@@H](OCc2ccc(CO)cc2)O1	7.35%
CC(C)(C)NC(=O)c1cccc(NC(=O)Cc2ccc(Br)cc2)c1	3.17%
CCn1ccnc1CNC(=O)CC1C(=O)NCCN1CCCc1ccccc1 (stereo not drawn)	0.82%
COc1cccc(OCc2nnc3n2N=C(c2ccccc2)C(CC(=O)O)S3)c1 (stereo not drawn)	-0.47%
CN(CC(=O)Nc1ccccc1Cl)C(=O)COc1cccc2c1OC(C)(C)C2	1.31%
Cc1cc(C)n(-c2nnc(N3CCN(c4ccccc4)CC3)nn2)n1	-0.74%
Cc1ccc(CN2CCN(Cc3cccc(C)n3)CC2CCO)cc1 (stereo not drawn)	0.2%
COc1ccc(-c2cc(=O)oc3cc(OC(C)C(=O)Nc4ccc(CN5CCOCC5)cc4)ccc23)cc1 (stereo not drawn)	4.28%
O=C(O)c1ccc(-n2cccc2)cc1O	1.23%
O=C(CSc1ncnc2sccc12)N1CCN(C(=O)c2cccs2)CC1	0.16%
COCC1CCN(C(=O)c2ccc3oc(Cc4ccccc4)nc3c2)C1 (stereo not drawn)	2.88%
Cc1ccc(Cl)cc1NC(=O)CN1CCN(S(=O)(=O)N2CCOCC2)CC1	0.83%
CC1Cc2cc(/C(O)=C3\C(=O)C(=O)N(Cc4cccnc4)C3c3ccccc3F)ccc2O1 (stereo not drawn)	-0.96%
Cc1nnc(SCC(=O)Nc2ncc3c(n2)CC(C)(C)CC3=O)s1	2.93%
Cc1ccc(Cn2c(C)c3cnn(CC(=O)NCc4ccccn4)c(=O)c3c2C)cc1	-1.29%
CN1CC(=O)N=C1N	2.26% and -0.51%
CC(C)OC(=O)c1sc2nc3c(cc2c1N)C(=O)CCC3	-4.25%
